Measurements published in PubChem BioAssay AID2289 (National Center for Advancing Translational Sciences (NCATS), 2010).
Screen size: about 340,000 compounds; about 3,300 (0.97%) were called active. Inconclusive results (about 9%) are left out. The call rests on the fitted dose curve; in most records, active means well fitted inhibition curve with a large enough effect; inconclusive means small, poorly fitted or top-dose-only effect, or effect the other way; inactive means flat fitted curve, though single readings scatter. The list shows a part of the results.

assay: qHTS Assay for Modulators of miRNAs and/or Inhibitors of miR-21; conditions: HeLa miR-21-FLuc reporter, luciferase luminescence, 48 h; actives lower the signal; further: nearly all actives have a fitted effect of over 55% in size
Procedure, shortened: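 Compounds were titrated across several concentrations (up to approximately 40 uM) and incubated 48 hours with HeLa miR-21-FLuc reporter cells (miR-21 target sequence downstream of FLuc, endogenous miR-21). Readout was firefly luciferase luminescence after lytic detection reagent.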
Potency means the concentration at half of the fitted maximal effect.

Potency, active:
Cc1cc(SCC(=O)Nc2nsc(-c3ccc(C(C)(C)C)cc3)n2)nc2ccccc12 2.33 µM
Cc1ccc2nc(-c3ccc(SCC(=O)Nc4nc(C)cs4)nc3)[nH]c2c1 1.47 µM
Nc1c(C(=O)N/N=C/c2ccccc2)cnn1-c1ccccc1 1.47 µM
Cc1ccc(/C=N/NC(=O)c2cccs2)cc1[N+](=O)[O-] 4.14 µM
Clc1ccc(OCc2cn3ccccc3n2)c2ncccc12 6.56 µM
O=C(COc1ccccc1F)Nc1ccc(-c2nc3ccccc3s2)cc1 1.47 µM
COc1cc(SC)ccc1C(=O)Nc1ccc2ncccc2c1 0.369 µM
Brc1ccccc1-c1nnc(SCc2nc3ccccc3s2)o1 8.26 µM
CCN1CCN(Cc2ccc(NC(=O)Nc3ccccc3Cl)cc2)CC1 1.31 µM
COCc1ccc(C(=O)N(C)CC2CCCN(CCc3ccc(OC)cc3)C2)o1 (centres undefined) 11.7 µM
O=C(COc1ccccc1Cl)Nc1ccc2c(c1)OCO2 1.85 µM
N/C(=N\OC(=O)c1cccc2ccccc12)c1ccncc1 16.5 µM
Cc1ccccc1-c1nc2cc(NC(=O)C3CC3)ccc2o1 0.414 µM
O=c1[nH]c(/C=C/c2ccc(Br)cc2)nc2ccccc12 0.369 µM
O=C(/C=C/c1ccco1)Nc1ccc(N2CCCC2)cc1 1.65 µM
COc1cc(Cl)cc(/C=C/c2ccc3ccccc3n2)c1OC(C)=O 0.414 µM
COc1ccc(NC(=O)CSCc2ccccc2C)cc1 7.36 µM
CC(Cc1ccccc1)NC(=O)c1cc2ccccc2o1 (centres undefined) 6.56 µM
CC(C)c1ccc(CNc2n[nH]c(-c3ccco3)n2)cc1 2.07 µM
Cc1ccc2scc(N3CCCC(C)C3)c(=O)c2c1 (centres undefined) 6.56 µM
Cc1ccc(N/C=C2/Sc3ccccc3NC2=O)cc1 4.14 µM
CCCCSc1nc2ccccc2[nH]1 13.1 µM
O=C(/C=C/Nc1ccccc1O)c1ccco1 18.5 µM
CCSc1nc(N)nc(-c2cccs2)c1C#N 16.5 µM
CN(C)/C=N/c1nc2ccc3c(c2s1)CCCC3 2.33 µM
Oc1ccccc1CNc1cccc2cccnc12 18.5 µM
O=c1oc2cc(O)ccc2cc1-c1nnc(Nc2ccccc2F)s1 0.369 µM
O=C(CSc1nccn1-c1ccccc1)Nc1nc2ccccc2s1 6.56 µM
O=C(c1ccccc1)c1cnc(-c2ccc(Cl)cc2)s1 0.464 µM
CCOCCn1c(N2CCN(c3ccccc3)CC2)nc2c1c(=O)[nH]c(=O)n2C 6.56 µM
CCOC(=O)N/N=C/c1c(C)nn(-c2ccccc2Cl)c1Cl 7.36 µM
CCc1ccc(C(=O)CCC2CCCCC2=O)cc1 (centres undefined) 16.5 µM
O=C(O)c1cccc(N/N=C/c2ccc(-c3ccccc3)cc2)c1 0.147 µM
CCn1c(C)nc2cc(C(=O)NNC(=S)Nc3ccc(F)cc3)ccc21 8.26 µM
Cc1cc(NC(=O)CCC2CCCCC2)no1 16.5 µM
COc1cccc(/C=N/NC(=O)NC2CCCCC2)c1O 4.14 µM
Cc1cc(C)n2nc(-c3cccc(Br)c3)cc2n1 3.29 µM
O=C1C[C@H]2[C@H](CO)[C@@H](OC(=O)c3ccc(-c4ccccc4)cc3)C[C@H]2O1 7.36 µM
CC(=O)c1sc2nc(-c3ccco3)ccc2c1N 14.7 µM
COc1cccc(N2CCN(C(=O)c3ccc4nc(N5CCC(C)CC5)sc4c3)CC2)c1 1.47 µM
O=C(O)c1ccc(-c2nnc(-c3ccccc3)o2)cc1 0.329 µM
C/C(=N/NC(=O)c1cccs1)c1ccc(N2CCOCC2)cc1 11.7 µM
Cc1ccc(C2=N/C(=C/N3CCOCC3)C(=O)O2)cc1 6.56 µM
O=C(O)c1ccc(/C=C/c2ccc3cccc(O)c3n2)cc1 4.14 µM
Cc1cccc2sc(NC(=O)C3CCCO3)nc12 (centres undefined) 13.1 µM
Clc1ccc(OCCSc2ncccn2)cc1 3.69 µM
CCC(=O)N1CCC(c2ccc(OC)cc2)=N1 13.1 µM
COc1cccc2cc(CC(=O)c3ccc(C)cc3C)c(=O)oc12 11.7 µM
Cc1ccc(-c2nc3ccccc3s2)cc1NC(=S)NC(=O)c1cccc2ccccc12 4.65 µM
CSc1ccccc1OCc1cc(C(=O)NCc2cccc(C)n2)no1 7.36 µM
CCn1cnc2cc(NCc3ccc(Cl)cc3)ccc21 3.69 µM
O=C(CN1c2ccc(Br)cc2-c2ccccc2S1(=O)=O)N1CCCCC1 7.36 µM
CCCn1ncc2c(Nc3ccc(C)c(C)c3)ncnc21 4.65 µM
CC(=O)c1sc(N/N=C\c2ccc(C)cc2)nc1C 3.29 µM
CCOC(=O)N/N=C\C=C\c1ccc2c(c1)OCO2 7.36 µM
c1ccc2c(c1)CCN(C1=Nc3cccc4cccc1c34)C2 18.5 µM
COc1ccc(-c2cc(C(=O)NC3CCCC3)no2)cc1 1.17 µM
COc1cccc(/C=C(/CC(=O)Nc2ccc(N3CCOCC3)cc2)c2nc3ccccc3s2)c1 16.5 µM
COc1ccccc1OCC(=O)Nc1ccc2c(c1)OCO2 18.5 µM
CCC(=O)Nc1nnc(/C=C/c2ccc(OC)cc2)s1 11.7 µM
COc1ccc(-c2nn(-c3ccccc3)cc2C#N)cc1 4.14 µM
COc1ccc(/C(N)=N/OC(=O)Cc2cccs2)cc1 6.56 µM
O=C(c1cc(COc2ccc(F)cc2F)on1)N1C[C@H]2CC[C@H]1C2 13.1 µM
O=C(COc1ccc2c(c1)CCC2)N1CCc2ccccc21 3.29 µM
COc1ccc2nc(NC(=O)c3cccnc3SC)sc2c1 2.93 µM
COc1ccc(NC(=O)CCSc2ccc(F)cc2)cc1 7.36 µM
CC(=O)Nc1ccc(/C=N/Nc2nc3ccccc3s2)cc1 0.185 µM
CC1CCc2c(C(=O)NCc3ccccn3)csc2C1 (centres undefined) 11.7 µM
Cc1cc(Cl)c2oc(C(=O)N3CCN(C(=O)c4ccco4)CC3)c(C)c2c1 14.7 µM
Nc1ccc2oc3ccc(N)cc3c(=O)c2c1 3.69 µM
Cc1ccc(O)c(-c2cc(C(=O)Nc3cccnc3)[nH]n2)c1 2.61 µM
Cc1ccc(Cn2cnc3nc4c(cc3c2=O)CC(C)CC4)cc1 (centres undefined) 4.65 µM
CSCc1ccc(C(=O)Nc2ccc(C(N)=O)cc2)cc1 1.65 µM
COc1ccc(NC(=O)C2CCCN(c3ncccn3)C2)cc1 (centres undefined) 8.26 µM
COc1ccc2nc(SCC(C)=O)c(C#N)cc2c1 0.165 µM
O=C(c1ccco1)N1CCc2ccccc21 5.85 µM
Cc1ccc(COc2ccc(-c3nnco3)cc2)cc1 4.14 µM
CCSc1nnc2ccc(-c3ccc(C)cc3)nn12 16.5 µM
O=C(COc1ccc(Br)cc1Br)NC(=O)NC1CCCC1 5.21 µM
Cc1ccc2cc(NC(=O)Cc3ccccc3)ccc2n1 2.07 µM
O=C(N/N=C\c1ccco1)Nc1cccc(Cl)c1 1.85 µM
CC1=NN(C(=O)c2ccc(C)o2)C(O)(c2ccccc2)C1 (centres undefined) 16.5 µM
C=CCn1c(NCc2ccc3c(c2)OCO3)nc2ccccc21 9.27 µM
COc1ccc(Nc2nc(N)nc(SCc3nnc(C)s3)n2)cc1 14.7 µM
Cc1ccc(C2=NNC3(CCOC(C)(C)C3)S2)cc1 (centres undefined) 3.69 µM
CCOC(=O)c1ccc(NC(=O)c2oc3ccc4c(c3c2C)C(=O)CC(C)(CC)O4)cc1 (centres undefined) 0.208 µM
Cc1cccc(OCC(=O)O/N=C(\N)c2ccccn2)c1 7.36 µM
COc1ccc(-c2c(C)nc3c(-c4ccccn4)cnn3c2N)cc1 0.261 µM
CCCCOc1ccc(-c2cnc3ccccc3n2)cc1 0.656 µM
COc1ccc(OCCN2C(=O)c3cccc(N)c3C2=O)cc1 14.7 µM
COc1ccc(C(=O)Cc2ccc(F)cc2)c(OC)c1 13.1 µM
N/C(=N\OC(=O)c1ccco1)c1ccccc1 5.21 µM
Cc1[nH]n(C(N)=S)c(=O)c1N=Nc1ccc2ccccc2c1 1.47 µM
O=C(O)c1cccc(N/N=C/c2ccc(OC(F)(F)F)cc2)c1 0.0521 µM
CC(=O)c1cnc(Nc2cccc(C)c2)s1 2.93 µM
CCCCOC(=O)Nc1ccc(N2CCOCC2)cc1 7.36 µM
N#Cc1cc2cc3c(cc2nc1SCC(=O)N1CCOCC1)OCO3 0.656 µM
COc1ccc(OCC(=O)N/N=C(\C)c2cc3ccccc3o2)cc1 18.5 µM
C/C(CCc1ccc2c(c1)OCO2)=N\NC(=O)c1ccccc1 13.1 µM
CC1CCN(c2nc3ccc(C(=O)NCCCN4CCCCC4C)cc3s2)CC1 (centres undefined) 0.0656 µM
CCC(C)C(=O)N1CCc2cc(-c3csc(N)n3)ccc21 (centres undefined) 1.65 µM
O=C(COc1ccc(Cl)cc1)Nc1ccc(-c2nc3cc(Cl)ccc3o2)c(O)c1 7.36 µM
Cc1c(Cl)cccc1NC(=O)c1noc2c1CCCC2 7.36 µM
CCN(CC)CCCNc1ncnc2c1cnn2-c1ccc(C)c(C)c1 6.56 µM
